Measurements taken from PubChem BioAssay AID1159580 (chemical genetic matrix, 2015).
Where “and” joins values, the source holds several entries; their conditions need not be identical. Equal values may be shown once. Screen size: about 5,500 compounds; about 2,000 (36%) were called active. Roughly 18% stayed inconclusive and do not appear here. Cut-off read from the data, not from the text of the source: active = normalized growth mostly below about 0.91 (no sharp cut-off); inconclusive = no clear call, values can overlap the other calls; inactive = mostly above about 0.92. This is one part of the list.

Test: chemical genetic growth profiling, strain panel (AID 1159580);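 note: tested at 20 µM; growth read once vehicle control cultures reached saturation at 30 °C; 1 = growth at the plate median or of vehicle wells; lower values mean less growth of the strain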
Conditions: S. cerevisiae deletion strains, growth OD

Measured: normalized growth

CC1(C)CC2C1CCC1(C)OC2(C)CCC1O (stereo not given)
inactive: locus YAL021C, strain ccr4, stronger effect = lower value 1.02 | locus YAL026C, strain drs2, stronger effect = lower value 1.05 | locus YAL030W, strain snc1, stronger effect = lower value 1.03 | locus YBL061C, strain skt5, stronger effect = lower value 1.03 | locus YBR009C, strain hhf1, stronger effect = lower value 1.03 | locus YBR021W, strain FUR4, stronger effect = lower value 1.03 | locus YBR023C, strain chs3, stronger effect = lower value 1.03 | locus YBR171W, strain sec66, stronger effect = lower value 1.03 | locus YBR229C, strain ROT2, stronger effect = lower value 1.02 | locus YBR231C, strain swc5, stronger effect = lower value 1.02 | locus YBR279W, strain paf1, stronger effect = lower value 1.02 | locus YCL011C, strain gbp2, stronger effect = lower value 1.02 | locus YCL016C, strain dcc1, stronger effect = lower value 1.01 | locus YCL029C, strain bik1, stronger effect = lower value 1.01 | locus YCL061C, strain MRC1, stronger effect = lower value 1.03 | locus YCL069W, strain vba3, stronger effect = lower value 1.03 | locus YCR088W, strain abp1, stronger effect = lower value 1.02 | locus YDL005C, strain med2, stronger effect = lower value 1.03 | locus YDL035C, strain GPR1, stronger effect = lower value 0.989 | locus YDL040C, strain nat1, stronger effect = lower value 1.01 | locus YDL074C, strain BRE1, stronger effect = lower value 1.02 | locus YDL101C, strain DUN1, stronger effect = lower value 1.03 | locus YDL185W, strain tfp1, stronger effect = lower value 1.01 | locus YDL192W, strain arf1, stronger effect = lower value 1 | locus YDR001C, strain nth1, stronger effect = lower value 1.02 | locus YDR069C, strain doa4, stronger effect = lower value 1.02 | locus YDR101C, strain arx1, stronger effect = lower value 0.993 | locus YDR137W, strain rgp1, stronger effect = lower value 1.03 | locus YDR159W, strain sac3, stronger effect = lower value 1.03 | locus YDR162C, strain NBP2, stronger effect = lower value 1.02 | locus YDR195W, strain ref2 1.02 | locus YDR297W, strain sur2, stronger effect = lower value 1.04 | locus YDR318W, strain mcm21, stronger effect = lower value 0.994 | locus YDR334W, strain swr1, stronger effect = lower value 1.03 | locus YDR335W, strain msn5, stronger effect = lower value 1.02 | locus YDR388W, stronger effect = lower value 1.01 | locus YDR392W, strain spt3, stronger effect = lower value 0.958 | locus YDR502C, strain sam2, stronger effect = lower value 1.03 | locus YEL003W, strain gim4, stronger effect = lower value 1.02 | locus YEL037C, strain rad23, stronger effect = lower value 1.02 | locus YEL061C, strain CIN8 (second series), stronger effect = lower value 1.02 | locus YER015W, strain faa2, stronger effect = lower value 1.04 | locus YER016W, strain bim1, stronger effect = lower value 1.02 | locus YER110C, stronger effect = lower value 1.01 | locus YER111C, strain swi4, stronger effect = lower value 1.02 | locus YER155C, strain BEM2 (second series), stronger effect = lower value 1.04 | locus YER155C, strain BEM2, stronger effect = lower value 0.996 | locus YER167W, strain BCK2, stronger effect = lower value 1 | locus YFR010W, strain ubp6, stronger effect = lower value 1.04 | locus YGL078C, strain dbp3, stronger effect = lower value 1.03 | locus YGL086W, strain mad1, stronger effect = lower value 1.02 | locus YGL167C, strain pmr1, stronger effect = lower value 1.03 | locus YGL173C, strain kem1, stronger effect = lower value 1.04 | locus YGL227W, strain vid30, stronger effect = lower value 1.01 | locus YGL240W, strain doc1, stronger effect = lower value 1.03 | locus YGL248W, strain PDE1, stronger effect = lower value 1.07 | locus YGL253W, strain hxk2, stronger effect = lower value 1.04 | locus YGR135W, strain pre9, stronger effect = lower value 1.08 | locus YGR229C, strain SMI1, stronger effect = lower value 0.978 | locus YGR252W, strain gcn5, stronger effect = lower value 1.11 | locus YHR013C, strain ard1, stronger effect = lower value 1.06 | locus YHR027C, strain rpn1, stronger effect = lower value 1.05 | locus YHR030C, strain SLT2, stronger effect = lower value 0.992 and 1.02 | locus YHR079C, strain IRE1 (second series), stronger effect = lower value 1.01 | locus YHR079C, strain IRE1, stronger effect = lower value 1.02 | locus YHR094C, strain hxt1, stronger effect = lower value 1.02 | locus YHR129C, strain ARP1, stronger effect = lower value 1.01 | locus YHR142W, strain chs7, stronger effect = lower value 1.02 | locus YHR200W, strain rpn10, stronger effect = lower value 1.03 | locus YIL066C, strain RNR3, stronger effect = lower value 1.01 | locus YIL073C, strain SPO22, stronger effect = lower value 1.02 | locus YIL125W, strain kgd1, stronger effect = lower value 0.999 | locus YIR030C, strain dcg1, stronger effect = lower value 1 | locus YJL092W, strain hpr5, stronger effect = lower value 1.03 | locus YJL095W, strain BCK1 (second series), stronger effect = lower value 1.03 | locus YJL095W, strain BCK1, stronger effect = lower value 1.09 and 1.03 | locus YJL115W, strain asf1, stronger effect = lower value 1.03 | locus YJL129C, strain trk1, stronger effect = lower value 1.05 | locus YJL134W, strain LCB3, stronger effect = lower value 1 | locus YJL154C, strain vps35, stronger effect = lower value 1.03 | locus YJL164C, strain tpk1, stronger effect = lower value 1.01 | locus YJL166W, strain qcr8, stronger effect = lower value 1.03 | locus YJL168C, strain set2, stronger effect = lower value 1.01 | locus YJL187C, strain SWE1 (second series), stronger effect = lower value 1.05 | locus YJR043C, strain POL32, stronger effect = lower value 0.976 | locus YJR066W, strain TOR1, stronger effect = lower value 0.959 | locus YJR075W, strain HOC1, stronger effect = lower value 1.01 | locus YKL009W, strain mrt4, stronger effect = lower value 0.984 | locus YKL068W, stronger effect = lower value 1 | locus YKL085W, strain MDH1 (second series), stronger effect = lower value 0.978 | locus YKL085W, strain MDH1, stronger effect = lower value 0.978 | locus YKL160W, strain elf1, stronger effect = lower value 1 | locus YKL190W, strain CNB1, stronger effect = lower value 1 | locus YKR001C, strain vps1, stronger effect = lower value 1.03 | locus YKR026C, strain gcn3, stronger effect = lower value 1.03 | locus YKR091W, strain srl3, stronger effect = lower value 1.01 | locus YLL001W, strain dnm1, stronger effect = lower value 0.991 | locus YLL026W, stronger effect = lower value 1.02 | locus YLL041C, strain sdh2, stronger effect = lower value 1.02 | locus YLR027C, strain aat2, stronger effect = lower value 1.02 | locus YLR039C, strain RIC1, stronger effect = lower value 1.05 | locus YLR058C, strain SHM2, stronger effect = lower value 1.03 | locus YLR102C, strain apc9, stronger effect = lower value 1 | locus YLR113W, strain HOG1, stronger effect = lower value 1.03 | locus YLR221C, strain rsa3, stronger effect = lower value 1.04 | locus YLR258W, strain gsy2, stronger effect = lower value 1.01 | locus YLR262C, strain YPT6 (second series), stronger effect = lower value 1.03 | locus YLR268W, strain sec22, stronger effect = lower value 0.981 | locus YLR320W, strain mms22, stronger effect = lower value 1.04 | locus YLR330W, strain CHS5, stronger effect = lower value 1 | locus YLR342W, strain FKS1 (second series), stronger effect = lower value 0.993 | locus YLR342W, strain FKS1, stronger effect = lower value 1.03 | locus YLR357W, strain rsc2, stronger effect = lower value 1.04 | locus YLR370C, strain arc18, stronger effect = lower value 1.02 | locus YLR371W, strain rom2, stronger effect = lower value 1.02 | locus YLR384C, strain iki3, stronger effect = lower value 1.02 | locus YLR418C, strain cdc73, stronger effect = lower value 1.08 | locus YML016C, strain PPZ1, stronger effect = lower value 1.01 | locus YML032C, strain rad52, stronger effect = lower value 1.02 | locus YML120C, strain ndi1, stronger effect = lower value 1.01 | locus YML124C, strain tub3, stronger effect = lower value 1.01 | locus YMR058W, strain fet3, stronger effect = lower value 1.04 | locus YMR078C, strain ctf18, stronger effect = lower value 1.02 | locus YMR125W, strain sto1, stronger effect = lower value 1.05 | locus YMR129W, stronger effect = lower value 1.01 | locus YMR205C, strain PFK2, stronger effect = lower value 1.04 | locus YMR223W, strain ubp8, stronger effect = lower value 1.01 | locus YMR231W, strain pep5, stronger effect = lower value 1.02 | locus YMR263W, strain SAP30, stronger effect = lower value 1.02 | locus YMR307W, strain GAS1, stronger effect = lower value 1.03 | locus YNL067W, strain RPL9B, stronger effect = lower value 1.04 | locus YNL071W, strain lat1, stronger effect = lower value 1.02 | locus YNL183C, strain NPR1, stronger effect = lower value 0.969 | locus YNL209W, strain ssb2, stronger effect = lower value 1.02 | locus YNL233W, strain BNI4, stronger effect = lower value 1.07 | locus YNL248C, strain rpa49, stronger effect = lower value 1.03 | locus YNL250W, strain rad50, stronger effect = lower value 1.04 | locus YNL271C, strain bni1, stronger effect = lower value 1.01 | locus YNL298W, strain CLA4, stronger effect = lower value 1.01 | locus YNL307C, strain MCK1, stronger effect = lower value 1.02 | locus YNL322C, strain KRE1 (second series), stronger effect = lower value 1.02 | locus YNR049C, strain mso1, stronger effect = lower value 1.06 | locus YNR052C, strain pop2, stronger effect = lower value 1.03 | locus YOL012C, strain htz1 1.1 | locus YOL147C, strain pex11, stronger effect = lower value 1.02 | locus YOR001W, strain rrp6, stronger effect = lower value 1.03 | locus YOR061W, strain CKA2, stronger effect = lower value 0.999 | locus YOR069W, strain VPS5, stronger effect = lower value 1 | locus YOR070C, strain gyp1, stronger effect = lower value 1.02 | locus YOR080W, strain dia2, stronger effect = lower value 1.05 | locus YOR083W, strain WHI5, stronger effect = lower value 1 | locus YOR106W, strain vam3, stronger effect = lower value 1 | locus YOR136W, strain idh2, stronger effect = lower value 1.02 | locus YOR144C, strain elg1, stronger effect = lower value 1 | locus YOR184W, strain ser1, stronger effect = lower value 0.981 | locus YOR231W, strain MKK1, stronger effect = lower value 1.02 | locus YOR265W, strain rbl2, stronger effect = lower value 1.03 | locus YOR270C, strain vph1, stronger effect = lower value 1.07 | locus YOR290C, strain snf2, stronger effect = lower value 1.01 | locus YOR316C, strain cot1, stronger effect = lower value 1.02 | locus YPL051W, strain arl3, stronger effect = lower value 1 | locus YPL078C, strain atp4, stronger effect = lower value 1.01 | locus YPL106C, strain sse1, stronger effect = lower value 1.04 | locus YPL240C, strain hsp82, stronger effect = lower value 1.02 | locus YPL256C, strain CLN2, stronger effect = lower value 1.03 | locus YPR119W, strain clb2, stronger effect = lower value 1 | locus YPR141C, strain kar3, stronger effect = lower value 0.987 | locus YPR163C, strain tif3, stronger effect = lower value 1.02 | locus YPR167C, strain met16, stronger effect = lower value 1.01 | strain wtn01, stronger effect = lower value 1
